Results taken from PubChem BioAssay AID1159580 (chemical genetic matrix, 2015).
About 2,000 (36%) of roughly 5,500 compounds were called active. Inconclusive results (about 18%) are left out. No stated cut-off is given here; in the data, active means normalized growth mostly below about 0.91 (no sharp cut-off); inconclusive means no clear call, values can overlap the other calls; inactive means mostly above about 0.92. The list shows a part of the results.

Assay: chemical genetic growth profiling, strain panel (AID 1159580);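 further: tested at 20 µM; growth read once vehicle control cultures reached saturation at 30 °C; 1 = growth at the plate median or of vehicle wells; lower values mean less growth of the strain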
Settings: growth OD

Measured: normalized growth

COP(=S)(OC)Oc1ccc(SC)c(C)c1
active: S. cerevisiae deletion strains, locus YLR320W, strain mms22, active compounds read low 0.857 | S. cerevisiae deletion strains, locus YNL071W, strain lat1, active compounds read low 0.879
inactive: S. cerevisiae deletion strains, locus YJR075W, strain HOC1, active compounds read low 1.01 | S. cerevisiae deletion strains, locus YKL009W, strain mrt4, active compounds read low 0.942 | S. cerevisiae deletion strains, locus YKL068W, active compounds read low 0.996 | S. cerevisiae deletion strains, locus YKL085W, strain MDH1 (second series), active compounds read low 0.999 | S. cerevisiae deletion strains, locus YKL085W, strain MDH1, active compounds read low 0.999 | S. cerevisiae deletion strains, locus YKL160W, strain elf1, active compounds read low 0.999 | S. cerevisiae deletion strains, locus YKL190W, strain CNB1, active compounds read low 1 | S. cerevisiae deletion strains, locus YKR001C, strain vps1, active compounds read low 0.986 | S. cerevisiae deletion strains, locus YKR026C, strain gcn3, active compounds read low 1.01 | S. cerevisiae deletion strains, locus YKR091W, strain srl3, active compounds read low 0.995 | S. cerevisiae deletion strains, locus YLL001W, strain dnm1, active compounds read low 0.986 | S. cerevisiae deletion strains, locus YLL026W, active compounds read low 0.972 | S. cerevisiae deletion strains, locus YLL041C, strain sdh2, active compounds read low 1 | S. cerevisiae deletion strains, locus YLR027C, strain aat2, active compounds read low 0.988 | S. cerevisiae deletion strains, locus YLR039C, strain RIC1, active compounds read low 1.02 | S. cerevisiae deletion strains, locus YLR058C, strain SHM2, active compounds read low 1.01 | S. cerevisiae deletion strains, locus YLR102C, strain apc9, active compounds read low 0.985 | S. cerevisiae deletion strains, locus YLR221C, strain rsa3, active compounds read low 0.92 | S. cerevisiae deletion strains, locus YLR258W, strain gsy2, active compounds read low 0.979 | S. cerevisiae deletion strains, locus YLR262C, strain YPT6 (second series), active compounds read low 0.949 | S. cerevisiae deletion strains, locus YLR262C, strain YPT6, active compounds read low 1.01 | S. cerevisiae deletion strains, locus YLR268W, strain sec22, active compounds read low 0.996 | S. cerevisiae deletion strains, locus YLR330W, strain CHS5, active compounds read low 1.01 | S. cerevisiae deletion strains, locus YLR342W, strain FKS1 (second series), active compounds read low 0.985 | S. cerevisiae deletion strains, locus YLR342W, strain FKS1, active compounds read low 0.997 | S. cerevisiae deletion strains, locus YLR357W, strain rsc2, active compounds read low 1.1 | S. cerevisiae deletion strains, locus YLR370C, strain arc18, active compounds read low 1.06 | S. cerevisiae deletion strains, locus YLR371W, strain rom2, active compounds read low 0.989 | S. cerevisiae deletion strains, locus YLR384C, strain iki3, active compounds read low 1.02 | S. cerevisiae deletion strains, locus YLR418C, strain cdc73, active compounds read low 0.984 | S. cerevisiae deletion strains, locus YML016C, strain PPZ1, active compounds read low 1.02 | S. cerevisiae deletion strains, locus YML032C, strain rad52, active compounds read low 0.979 | S. cerevisiae deletion strains, locus YML120C, strain ndi1, active compounds read low 0.997 | S. cerevisiae deletion strains, locus YML124C, strain tub3, active compounds read low 0.985 | S. cerevisiae deletion strains, locus YMR058W, strain fet3, active compounds read low 0.987 | S. cerevisiae deletion strains, locus YMR078C, strain ctf18, active compounds read low 0.975 | S. cerevisiae deletion strains, locus YMR125W, strain sto1, active compounds read low 1.05 | S. cerevisiae deletion strains, locus YMR129W, active compounds read low 1.01 | S. cerevisiae deletion strains, locus YMR205C, strain PFK2, active compounds read low 0.947 | S. cerevisiae deletion strains, locus YMR223W, strain ubp8, active compounds read low 0.982 | S. cerevisiae deletion strains, locus YMR231W, strain pep5, active compounds read low 1 | S. cerevisiae deletion strains, locus YMR263W, strain SAP30, active compounds read low 1.01 | S. cerevisiae deletion strains, locus YMR307W, strain GAS1, active compounds read low 0.908 | S. cerevisiae deletion strains, locus YNL067W, strain RPL9B, active compounds read low 1.01 | S. cerevisiae deletion strains, locus YNL128W, strain TEP1, active compounds read low 1.02 | S. cerevisiae deletion strains, locus YNL153C, strain GIM3, active compounds read low 1.02 | S. cerevisiae deletion strains, locus YNL209W, strain ssb2, active compounds read low 1.01 | S. cerevisiae deletion strains, locus YNL233W, strain BNI4, active compounds read low 0.998 | S. cerevisiae deletion strains, locus YNL248C, strain rpa49, active compounds read low 0.967 | S. cerevisiae deletion strains, locus YNL250W, strain rad50, active compounds read low 0.987 | S. cerevisiae deletion strains, locus YNL271C, strain bni1, active compounds read low 0.989 | S. cerevisiae deletion strains, locus YNL298W, strain CLA4, active compounds read low 0.981 | S. cerevisiae deletion strains, locus YNL307C, strain MCK1, active compounds read low 0.979 | S. cerevisiae deletion strains, locus YNL322C, strain KRE1 (second series), active compounds read low 1.01 | S. cerevisiae deletion strains, locus YNL322C, strain KRE1, active compounds read low 1.02 | S. cerevisiae deletion strains, locus YNR049C, strain mso1, active compounds read low 1 | S. cerevisiae deletion strains, locus YNR052C, strain pop2, active compounds read low 0.984 | S. cerevisiae deletion strains, locus YOL006C, strain TOP1, active compounds read low 1.01 | S. cerevisiae deletion strains, locus YOL012C, strain htz1 1.06 | S. cerevisiae deletion strains, locus YOL147C, strain pex11, active compounds read low 0.985 | S. cerevisiae deletion strains, locus YOR001W, strain rrp6, active compounds read low 0.99 | S. cerevisiae deletion strains, locus YOR061W, strain CKA2, active compounds read low 1.01 | S. cerevisiae deletion strains, locus YOR069W, strain VPS5, active compounds read low 1.01 | S. cerevisiae deletion strains, locus YOR070C, strain gyp1, active compounds read low 0.978 | S. cerevisiae deletion strains, locus YOR080W, strain dia2, active compounds read low 1.03 | S. cerevisiae deletion strains, locus YOR083W, strain WHI5, active compounds read low 0.951 | S. cerevisiae deletion strains, locus YOR106W, strain vam3, active compounds read low 0.968 | S. cerevisiae deletion strains, locus YOR136W, strain idh2, active compounds read low 0.985 | S. cerevisiae deletion strains, locus YOR144C, strain elg1, active compounds read low 0.992 | S. cerevisiae deletion strains, locus YOR184W, strain ser1, active compounds read low 0.958 | S. cerevisiae deletion strains, locus YOR265W, strain rbl2, active compounds read low 1.01 | S. cerevisiae deletion strains, locus YOR270C, strain vph1, active compounds read low 0.791 | S. cerevisiae deletion strains, locus YOR290C, strain snf2, active compounds read low 0.994 | S. cerevisiae deletion strains, locus YOR316C, strain cot1, active compounds read low 0.992 | S. cerevisiae deletion strains, locus YPL051W, strain arl3, active compounds read low 0.96 | S. cerevisiae deletion strains, locus YPL055C, strain LGE1, active compounds read low 1.01 | S. cerevisiae deletion strains, locus YPL078C, strain atp4, active compounds read low 0.988 | S. cerevisiae deletion strains, locus YPL106C, strain sse1, active compounds read low 1.08 | S. cerevisiae deletion strains, locus YPL240C, strain hsp82, active compounds read low 1.03 | S. cerevisiae deletion strains, locus YPL241C, strain CIN2, active compounds read low 1.01 | S. cerevisiae deletion strains, locus YPR119W, strain clb2, active compounds read low 0.981 | S. cerevisiae deletion strains, locus YPR141C, strain kar3, active compounds read low 0.988 | S. cerevisiae deletion strains, locus YPR163C, strain tif3, active compounds read low 0.98 | S. cerevisiae deletion strains, locus YPR167C, strain met16, active compounds read low 0.983 | S. cerevisiae deletion strains, strain wtn01, active compounds read low 0.989 | S. cerevisiae strains, strain wild type, active compounds read low 1.01
